Screening data deposited in PubChem BioAssay by National Center for Advancing Translational Sciences (NCATS).
Only some compounds are listed: those with a hit (about 3% of all), similar ones and a draw of the others.
GALK inhibitor: qHTS Assay for Inhibitors of Human Galactokinase (GALK); P51570; Purified GALK, Kinase-Glo residual ATP luminescence; Potency, µM (series often up to 57.5 µM), most hits filed as inhibitors; actives 0.007% (n = 270,000)
Target sequence (P51570 whole entry, looked up): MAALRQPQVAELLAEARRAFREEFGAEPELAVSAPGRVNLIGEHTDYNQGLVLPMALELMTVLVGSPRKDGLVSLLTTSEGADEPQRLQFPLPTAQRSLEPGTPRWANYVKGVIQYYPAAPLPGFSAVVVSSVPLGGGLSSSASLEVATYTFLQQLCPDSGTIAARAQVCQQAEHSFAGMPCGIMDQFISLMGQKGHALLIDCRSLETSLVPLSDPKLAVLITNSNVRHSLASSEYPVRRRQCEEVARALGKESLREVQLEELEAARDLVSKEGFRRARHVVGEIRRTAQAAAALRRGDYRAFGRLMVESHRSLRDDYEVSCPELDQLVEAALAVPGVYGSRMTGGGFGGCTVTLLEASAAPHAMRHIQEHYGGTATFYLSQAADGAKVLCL
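Galactose (100 uM) and ATP (35 uM) were turned over by 5 nM GALK for 1 h at RT. Kinase-Glo Plus then converted the remaining ATP into a luminescent signal.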
TrxR1 substrate: qHTS Assay for Substrates of Mammalian Selenoprotein Thioredoxin Reductase 1 (TrxR1): qHTS | Potency, µM (highest dose often 114 µM) | actives 0.01% (n = 390,000) | AID 588456, 2011 | purified TrxR1 substrate turnover, NADPH consumption readout | Thioredoxin reductase 1, cytoplasmic (Rattus norvegicus), O89049; also: nearly all actives have a fitted effect of over 50% in size
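Rat TrxR1, dispensed at 90 nM, was prereduced with 400 uM NADPH (final) for 5 min at ~22 deg C, then incubated with compound 15 min before 400 uM selenite. A first-read NADPH fluorescence drop versus no-compound background flagged substrates.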
A549 tox-1: Nrf2 qHTS screen for inhibitors: counterscreen for cytotoxicity; actives 0.16% (n = 390,000); Potency, µM (doses to about 46 µM), actives largely listed as inhibitors; A549 ARE-Fluc cells, CellTiter-Fluor viability, 18-24 h
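A549 ARE_Fluc cells in 5% FBS OPTI-MEM were exposed to compounds in concentration-response for 18-24 h at 37 deg C. Viability was read by CellTiter-Fluor fluorescence (Ex 405/Em 525) after 30 min, before the luciferase read.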
Nrf2 ARE act: qHTS of Nrf2 Activators; AREc32 ARE-luciferase reporter (MCF7-derived line), luminescence, 24 h; actives 0.31% (n = 410,000); Potency, µM (doses to about 46.1 µM), usual class: activators; also: nearly all actives have a fitted effect of over 65% in size
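AREc32 cells carrying an ARE-driven firefly luciferase reporter were seeded at 1000 cells/well in OPTI-MEM with 5% FBS, then exposed to compound for 24 hr at 37 deg C. Luminescence was read with Steady-Glo after 30 min at RT.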
rTrxR1 inhibitor: qHTS Assay for Inhibitors of Mammalian Selenoprotein Thioredoxin Reductase 1 (TrxR1): qHTS. actives 1% (n = 390,000). AID 588453, 2011. Thioredoxin reductase 1, cytoplasmic (Rattus norvegicus), O89049. recombinant rTrxR1, NADPH fluorescence consumption, selenite substrate. Potency, µM (series often up to 114 µM), most hits filed as inhibitors; also: nearly all actives have a fitted effect of over 65% in size
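Rat TrxR1 (90 nM in the dispensed reagent) was pre-reduced with 400 uM NADPH for 5 min at room temperature, then incubated with compound for 15 min. After 400 uM selenite was added, NADPH fluorescence (Ex 340/Em 450 nm) was followed for 8 min.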
Nrf2 block: Nrf2 qHTS screen for inhibitors | A549 ARE-Fluc reporter, luciferase luminescence, 18-24 h | Potency, µM (doses to about 46 µM), most hits filed as inhibitors | actives 2.1% (n = 360,000) | AID 504444, 2011; also: nearly all actives have a fitted effect of over 60% in size
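Concentration-response testing used A549 ARE_Fluc cells at 5000 cells/well. Following an 18-24 h compound incubation, viability was read by fluorescence (Ex 405/Em 525) and luciferase output by luminescence.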
FLuc enzyme inh: Nrf2 qHTS screen for inhibitors: Purified Fluc Biochemical Counterscreen for Hit Validation. Potency, µM (titrated, usually from 57.5 µM), most hits filed as inhibitors. purified firefly luciferase, luminescence inhibition. actives 4% (n = 1,400). shares compounds with Nrf2 block. AID 720522, 2013; also: nearly all actives have a fitted effect of over 65% in size
A549 tox-2: Nrf2 qHTS screen for inhibitors: A549 ARE-Fluc Cytotoxicity Counterscreen for Hit Validation; shares compounds with Nrf2 block; A549 ARE-Fluc cells, cytotoxicity counterscreen; Potency, µM (highest dose often 46.1 µM), actives largely listed as inhibitors; actives 2% (n = 1,400);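 also: cells exposed to compounds for 18 to 24 hours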
Nrf2 ARE inh: Nrf2 qHTS screen for inhibitors: Nrf2 A549 ARE-Fluc Confirmation Assay for Hit Validation | shares compounds with Nrf2 block | actives 74% (n = 1,400) | Potency, µM (doses to about 46.1 µM), usual class: inhibitors | A549 ARE-firefly luciferase reporter, luminescence; also: nearly all actives have a fitted effect of over 65% in size
Each line names hits and unclear results; the compound was inactive in the other large screens (follow-up assays come after a bar, where shown). Calls follow the shape of the dose curve; as a rule, active = well fitted curve in the direction sought with a large enough effect; inconclusive = small, poorly fitted or top-dose-only effect, or another doubt; inactive = no such curve, though single readings can be large; an effect the other way counts as inactive or inconclusive.

CNc1c(Br)cc(C(O)C2=CCc3ccccc32)cc1Br (configuration not stated)	none (no result: GALK inhibitor, A549 tox-1, Nrf2 ARE act, Nrf2 block) | FLuc enzyme inh inactive | A549 tox-2 inactive | Nrf2 ARE inh 4.6µM
COc1ccc(NC(=O)Cn2cc(S(=O)(=O)Cc3ccc(F)cc3)c3ccccc32)cc1OC	Nrf2 block inconclusive (no result: GALK inhibitor)
CCN(CC(=O)Nc1ccc(OC)cc1)C(=O)c1ccccc1Sc1ccccc1C#N	none (no result: GALK inhibitor)
CC(Oc1ccc(Br)cc1)C(=O)Nc1ccncc1 (configuration not stated)	Nrf2 block 8.2µM | FLuc enzyme inh inactive | A549 tox-2 inactive
Cc1ccc(NS(=O)(=O)c2ccc(-c3ccccc3)cc2)cc1C	Nrf2 block inconclusive (no result: GALK inhibitor, TrxR1 substrate, Nrf2 ARE act, rTrxR1 inhibitor)
Cc1ccc2c(c1)-c1c(c(C(=O)N3CCN(c4cc(C)ccc4C)CC3)nn1C)CS2	none (no result: GALK inhibitor, Nrf2 block)
CCCCOc1ccc(C(=O)Nc2ccc3oc(-c4cccnc4)nc3c2)cc1	none (no result: GALK inhibitor)
N#Cc1nc(Nc2ccccc2)nc(NC2CCCC2)n1	none (no result: GALK inhibitor, TrxR1 substrate, Nrf2 ARE act, rTrxR1 inhibitor)
Cc1onc(-c2ccccc2)c1C(=O)NC(=S)NNC(=O)c1ccc(O)cc1O	rTrxR1 inhibitor inconclusive, Nrf2 block 7.31µM | FLuc enzyme inh inactive | A549 tox-2 inactive | Nrf2 ARE inh 5.8µM
COCCCNC(=O)CS(=O)Cc1nc(-c2ccccc2C)oc1C (configuration not stated)	rTrxR1 inhibitor inconclusive
CC1Cc2cc(S(=O)(=O)NCc3ccccc3)ccc2N1C(=O)C1CCC1 (configuration not stated)	Nrf2 block 1.6µM | FLuc enzyme inh inactive | A549 tox-2 inactive | Nrf2 ARE inh inconclusive
COc1ccc2c(c1)c(C)cc[n+]2Cc1ccccc1	Nrf2 block 6.51µM | FLuc enzyme inh inactive | A549 tox-2 inactive | Nrf2 ARE inh 10.3µM
Cc1ccccc1SCC(=O)N1CCN(c2ccc(C(F)(F)F)cn2)CC1	Nrf2 block 3.7µM | FLuc enzyme inh inactive | A549 tox-2 inactive | Nrf2 ARE inh inconclusive
Cc1ccc2nc(CS)[nH]c2c1	none (no result: GALK inhibitor, A549 tox-1, Nrf2 ARE act, Nrf2 block)
Cc1ccccc1-c1nc(CS(=O)(=O)CC(=O)NCc2ccccc2)c(C)o1	none
O=C1c2[nH]nc(-c3ccc(F)cc3)c2C(c2ccccc2F)N1c1ccccc1 (configuration not stated)	Nrf2 block inconclusive (no result: GALK inhibitor)
COc1ccc(C)cc1NC(=O)C1CCC(CNS(=O)(=O)c2ccc3c(c2)CCCC(=O)N3)CC1 (configuration not stated)	A549 tox-1 inconclusive, Nrf2 block 7.3µM (no result: GALK inhibitor) | FLuc enzyme inh inactive | A549 tox-2 inactive | Nrf2 ARE inh 7.3µM
c1ccc2c(N=NN3CCCCC3)ccnc2c1	none (no result: GALK inhibitor, A549 tox-1, Nrf2 ARE act, Nrf2 block) | FLuc enzyme inh inactive | A549 tox-2 inactive | Nrf2 ARE inh 5.8µM
Brc1ccc(C[n+]2ccccc2)cc1	Nrf2 block 2.59µM (no result: GALK inhibitor) | FLuc enzyme inh inactive | A549 tox-2 inactive | Nrf2 ARE inh 4.11µM
CCOc1ccc2c(c1)C(=NNC(=O)c1ccncc1)c1cc(OCC)ccc1-2	Nrf2 block 5.8µM | FLuc enzyme inh inconclusive | A549 tox-2 inconclusive | Nrf2 ARE inh 5.17µM
COc1cccc(-n2c(-c3ccco3)nc3c(cnn3-c3ccc(Cl)cc3)c2=O)c1	Nrf2 block inconclusive (no result: GALK inhibitor)
CCC(=O)N1N=C(c2cccs2)CC1c1ccc(C)cc1 (configuration not stated)	none (no result: GALK inhibitor)
Cc1nn(Cc2ccc(Cl)cc2)c(C)c1NC(=O)c1cc(-c2ccc3c(c2)OCO3)on1	A549 tox-1 inconclusive, Nrf2 block 4.11µM | FLuc enzyme inh inactive | A549 tox-2 inactive | Nrf2 ARE inh 9.2µM
Cc1noc2ncnc(N3CCCCC3)c12	none
Cc1c(C(=O)Nc2ccc3c(c2)OCCO3)sc2nc(-c3ccccc3)cn12	A549 tox-1 inconclusive, Nrf2 block 6.51µM | FLuc enzyme inh inconclusive | A549 tox-2 inactive | Nrf2 ARE inh 20.6µM
COc1ccc2c(C(=O)NCc3ccc4c(c3)OCO4)c(-c3ccc(S(C)(=O)=O)cc3)sc2c1	A549 tox-1 inconclusive, Nrf2 block 7.3µM (no result: GALK inhibitor) | FLuc enzyme inh inactive | A549 tox-2 inconclusive | Nrf2 ARE inh 16µM
Cc1ccc(C)c(NC(=O)c2ccc3c(c2)CCCN3S(C)(=O)=O)c1	none (no result: GALK inhibitor)
Cn1cc(C[C@H](C(=O)O)N2C(=O)c3ccc(C(=O)O)cc3C2=O)c2ccccc21	none (no result: GALK inhibitor, TrxR1 substrate, Nrf2 ARE act, rTrxR1 inhibitor)
N=c1ccn(Cc2c(Cl)cccc2Cl)cc1	Nrf2 block 5.2µM | FLuc enzyme inh inactive | A549 tox-2 inactive | Nrf2 ARE inh 4.1µM
COc1ccc(C2C3=C(CC(C)(C)CC3=O)Oc3ncn(CC(C)C)c(=N)c32)cc1 (configuration not stated)	none
CC(C)CN(CC(C)C)S(=O)(=O)N1CCC(C(=O)NCc2ccc3c(c2)OCO3)CC1	Nrf2 block inconclusive
CC(C)(C)c1ccc(S(=O)(=O)Nc2ccc(Cc3ccncc3)cc2)cc1	A549 tox-1 inconclusive, Nrf2 block 9.2µM | FLuc enzyme inh inactive | A549 tox-2 inconclusive | Nrf2 ARE inh 0.0206µM
